Screens (PubChem)
Only some compounds are listed: those with a hit (about 12% of all), similar ones and a draw of the others.
SARS PLpro yeast-1: qHTS of Yeast-based Assay for SARS-CoV PLP; Potency, µM (doses to about 32.9 µM), most hits filed as activators; S. cerevisiae expressing SARS-CoV PLpro, growth rescue; 330,000 tested, 0.19% active; AID 485353, 2010; calls by dose curve; also: nearly all actives have a fitted effect of over 55% in size
Pf growth 96h: Primary qHTS for delayed death inhibitors of the malarial parasite plastid, 96 hour incubation. AID 504834, 2011. Potency, µM (top dose mostly 28.7 µM), actives largely listed as inhibitors. P. falciparum luciferase reporter growth, 96 h. 320,000 tested, 6.9% active
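Readout is luminescence from an integrated firefly luciferase in P. falciparum. Red cells, 2% hematocrit and 0.05% parasitemia final, were cultured with compound through two parasite generations (96 hours) at 37 C, 5% CO2.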
Pf growth 48h: Primary qHTS for delayed death inhibitors of the malarial parasite plastid, 48 hour incubation. AID 504832, 2011. P. falciparum luciferase growth in erythrocytes, 48 h. Potency, µM (titrated, usually from 28.7 µM), actives largely listed as inhibitors. 310,000 tested, 5.9% active
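In quantitative HTS format, infected erythrocytes bearing luciferase-reporter parasites were treated for a single generation at 37 C. Luminescence after adding detection reagent served as the growth measure.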
Sm TGR block: qHTS Assay for the Inhibitors of Schistosoma Mansoni Peroxiredoxins | AID 485364, 2010 | Schistosoma mansoni thioredoxin glutathione reductase (TGR), Q962Y6 | Potency, µM (highest dose often 114 µM), hits mostly inhibitors | purified TGR, DTNB reduction, TNB absorbance 405 nm | 360,000 tested, 3% active; also: nearly all actives have a fitted effect of over 60% in size
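First, TGR (20 nM dispensed) and NADPH were mixed with compound. Second, a 15 min room-temperature incubation followed. Third, further NADPH and then DTNB were added to start the reaction. Finally, TNB absorbance was monitored kinetically.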
SARS PLpro yeast-2: qHTS of Yeast-based Assay for SARS-CoV PLP: Hit Validation | shares compounds with SARS PLpro yeast-1 | yeast expressing SARS-CoV PLpro, growth phenotype rescue | calls only | 1,000 tested, 19% active | AID 652038, 2013; call rule not given here
Numbers stand for hits; – = inactive; ? = inconclusive; · = no result shown; + = active, no number; ! = not active in a repeat; [ ] = remark or other dose. Unless noted, calls follow the shape of the dose curve; as a rule, active = well fitted curve in the direction sought with a large enough effect; inconclusive = small, poorly fitted or top-dose-only effect, or another doubt; inactive = no such curve, though single readings can be large; an effect the other way counts as inactive or inconclusive.

SMILES	SARS PLpro yeast-1	Pf growth 96h	Pf growth 48h	Sm TGR block	SARS PLpro yeast-2
CC1CN(C(=O)Cn2c(C(F)(F)F)nc3ccccc32)CC(C)O1 (stereo not drawn)	?	–	·	–	–
CCc1nc(Nc2ccc(OC)c(OC)c2)c2nnn(Cc3ccccc3Cl)c2n1	17.8µM	–	?	–	+
CCOC(=O)c1c(C)[nH]c(CCC(=O)NCc2ccccc2Cl)c1C	·	·	·	–	·
COc1ccc(N2C(=NC(=O)C3CCCCC3)SC3CS(=O)(=O)CC32)cc1OC (stereo not drawn)	–	–	–	–	·
Cc1ccc(N=C2C(=S)N(c3ccc(C)cc3)C(=N)N2/N=C/c2ccc(Cl)cc2)cc1	11.2µM	?	–	–	+
O=C(Cn1c(NCCO)nc2ccccc21)NCCc1ccc(F)cc1	?	–	?	–	–
CN(C)S(=O)(=O)c1ccc(C(=O)NCc2ccc3[nH]c4c(c3c2)CCCC4)cc1	3.55µM	?	–	–	+
CC(C)C(NC(=O)c1ccc(C(C)(C)C)cc1)C(=O)NCc1ccccn1 (stereo not drawn)	–	–	?	–	·
O=C(c1ccc(-n2c(SCc3cccc(F)c3)nc3ccccc3c2=O)cc1)N1CCOCC1	3.16µM	–	?	–	+
C=CCn1c(SCC(=O)Nc2cc(C)ccc2OC)nnc1-c1ccco1	?	–	–	–	–
Cc1cccc(N(C(=O)c2snc(C(N)=O)c2N)C(C(=O)NC2CCCC2)c2ccncc2)c1 (stereo not drawn)	–	?	?	–	·
CC1CCCCN1C(=O)CSc1nnc2c(n1)[nH]c1ccc(F)cc12 (stereo not drawn)	–	–	?	–	·
Cc1ccc(CCNS(=O)(=O)c2cc3c(cc2C)NC(=O)CO3)cc1	–	–	–	–	·
COC(=O)C1(S(=O)(=O)c2cc(Br)cc3c2N(C(C)=O)CC3)CC1	?	–	9.28µM	–	–
CC(=O)N(CCc1ccccc1C)Cc1cc2cc3c(cc2[nH]c1=O)OCO3	11.2µM	–	–	–	–
O=C(CCCSc1nc2ccccc2[nH]1)N1CCN(c2ccccc2)CC1	–	?	?	–	·
CCc1c(C)nc2nncn2c1Nc1cccc(C)c1	·	·	·	–	·
CCOC(=O)c1cnc(-n2nc(C)cc2C)nc1NC	–	–[5.75 µM]	–	–	·
CCOc1ccc(C(=O)N2CCC(c3nnc(-c4ccccc4OC)o3)CC2)cc1	·	·	·	–	·
CCCC(=O)NC(c1cccs1)c1cc([N+](=O)[O-])c2cccnc2c1O (stereo not drawn)	·	–	?	–	–
Cc1cccc(N2CCN(CCCNC(=O)c3ccc(NC(=O)C4=CSCCO4)cc3)CC2C)c1 (stereo not drawn)	–	–	?	–	·
COc1ccc(NCN2C(=O)CCC2=O)cc1	?	–	·	–	–
CCC1CCC2(CC1)NNC(=S)NN2	8.91µM	?	·	–	–
C=CCSc1nnc(NC(=O)CCN2C(=O)C3CC=CCC3C2=O)s1 (stereo not drawn)	–	–	–	–	·
CCCCCCCC(=O)NNC(=O)Cc1ccccc1	–	–	–	–	·
SMILES	SARS PLpro yeast-1	Pf growth 96h	Pf growth 48h	Sm TGR block	SARS PLpro yeast-2
COC(=O)c1sc(=S)sc1C(=O)OC	6.31µM	?	–	–	?
CCOC(=O)c1[nH]c(CSc2nnc(-c3ccc(OC)cc3)o2)c(C(=O)OCC)c1C	3.16µM	–	·	–	–
CCOC(=O)C1CCN(C(=O)COc2cccc(C)c2)CC1	3.55µM	–	–	–	–
CN(Cc1cccc(C(F)(F)F)c1)C(=O)C1CCC(=O)N(CC2CCCCC2)C1 (stereo not drawn)	–	?	–	–	·
CCOC(=O)N1CCN(S(=O)(=O)c2ccc(C(=O)NNc3nc4c(C)cccc4s3)cc2)CC1	7.94µM	?	?	–	+
O=C(CNCCCO)Nc1cc(C(F)(F)F)cc(NC(=O)CNCCCO)c1Cl	?	?	–	–	–
Cc1cccc(C(=O)Nc2nnc(S(=O)(=O)N(C)Cc3ccc(Cl)cc3)s2)c1	·	·	·	–	·
CCOc1ccc(CCNC(=O)c2ccc(CS(=O)Cc3ccc(Cl)cc3)o2)cc1 (stereo not drawn)	?	?	–	28.2µM!	–
CN(C)CCNC(=S)Nc1cccc(Cl)c1	?	–	–	–	–
CCOC(=O)c1c(NC(=O)c2cc(OCC)c(OCC)c(OCC)c2)sc2c1CCCCC2	·	·	·	–	·
CCOC(=O)N1CCN(S(=O)(=O)c2ccc(C(=O)NNc3nc4cc(C)cc(C)c4s3)cc2)CC1	7.94µM	?	?	–	?
Cc1ccnc(NS(=O)(=O)c2ccc(C(C)(C)C)cc2)c1	–	–	–	–	·
CNC(=S)NCCc1ccc(OC)c(OC)c1	–	–	–	–	·
CCOc1ccc(N(CC(=O)NC2CCCCC2)C(=O)CSc2nnc(COc3ccccc3)o2)cc1	–	?	?	–	·
Cc1nc(-c2ccccc2)sc1CCNC(=O)c1ccco1	·	·	·	–	·
CCOC(=O)N1CCN(S(=O)(=O)c2ccc(C(=O)NNc3nc4ccc(Cl)cc4s3)cc2)CC1	10µM	?	–	–	+
CCN(CC(=O)Nc1cc(C)nn1-c1nc(C)cc(C)n1)Cc1ccccc1	?	4.15µM	·	–	–
CC(=O)Nc1ccc(NC(=O)c2ccccc2-n2cnnn2)cc1	–	–	–	–	·
Cc1cccc2sc(NNC(=O)c3ccc(S(=O)(=O)N4CCc5ccccc5C4)cc3)nc12	10µM	5.22µM	?	–	+
CCCCCCO	11.2µM	–	–	–	–
CCOc1ccccc1NC(=S)Nc1ccccc1F	?	13.1µM	–	–	–
CCCCC(=O)NNC(=S)NC(=O)CCC	15.8µM	?	–	–	–
Cc1nn(S(=O)(=O)c2ccc(Br)cc2)c(C)c1S(=O)(=O)N1CCOCC1	–	–	–	–	·
CCOc1cc(-c2nnc(SCC(=O)NCc3ccccc3)nc2-c2ccc(OC)c(OCC)c2)ccc1OC	·	·	·	–	·
CCC(=O)NC(c1cccs1)c1cc([N+](=O)[O-])c2cccnc2c1O (stereo not drawn)	?	–	?	–	–
SMILES	SARS PLpro yeast-1	Pf growth 96h	Pf growth 48h	Sm TGR block	SARS PLpro yeast-2
O=C(CCS(=O)(=O)c1cccc2nonc12)Nc1ccc(Br)cc1	–	–	–	–	·
COc1ccc(C(=O)CC(=O)C(=O)Nc2cc(Cl)c(OC)cc2OC)cc1	?	–	–	–	+
COc1ccccc1NC(=O)C(C)OC(=O)Cc1ccsc1 (stereo not drawn)	–	–	–	–	·
CC(C)C(=O)NC(c1ccccc1)c1cc([N+](=O)[O-])c2cccnc2c1O (stereo not drawn)	?	0.37µM	–	–	–
Cc1ccc(N=C2NC(=O)/C(=C\c3cccs3)S2)cc1C	?	?	–	–	–
CCc1ccc(-c2nc(CSCC(=O)N3CCN(c4ccc(F)cc4)CC3)c(C)o2)cc1	·	·	·	–	·
O=C(CCNC(=O)c1ccccc1Cl)Nc1ccc(Cl)c(C(F)(F)F)c1	3.55µM	?	–	–	–
O=C(N/N=C/c1cc(Br)c(O)c(Br)c1O)c1ccc2c(c1)OCCO2	?	–	?	?	·
COc1cc(OC)c2c(-c3ccccc3)cc(=O)oc2c1C(CCN1CCCC(C)C1)c1ccc(N(C)C)cc1 (stereo not drawn)	–	?	?	–	·
